Shown are actives, neighbours in structure and some others; about 8.1% of the full set was active somewhere.
KB-3-1 cytotox = KB-3-1 parental cell cytotoxicity; KB-3-1 viability, CellTiter-Glo ATP luminescence, 72 h; Potency, µM (doses to about 46.1 µM), most hits filed as cytotoxic; actives 1.4% (n = 400,000); further: on the % scale 0 is the no-effect control and ±100 the full control effect; nearly all actives have a fitted effect of over 60% in size
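Cells are dispensed, compounds pinned in, plates held at 37 °C for 72 h, then CellTiter-Glo is added and luminescence read after 10 minutes. Cell line: parental KB-3-1 in phenol-red-free DMEM, 10% FBS.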
SW480 rerep = inducers of DNA re-replication in SW480 colon cancer cells; SW480 DNA re-replication, Hoechst DNA content imaging, 48 h; Potency, µM (doses to about 46.1 µM), inactives show at the top dose re-replication activation, usual class: activators; actives 1.8% (n = 340,000); further: % of control where 0% means no effect; nearly all actives have a fitted effect of over 55% in size
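Compounds, transferred as 23 nL by pin tool, were incubated with cells for 48 hr; DNA content per nucleus was then quantified by Hoechst staining and fluorescence plate imaging.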
KB-V1 MDR tox = KB-V1 MDR subline cytotoxicity. actives 3.4% (n = 400,000). KB-V1 MDR cells viability, CellTiter-Glo, 72 h. Potency, µM (highest dose often 46.1 µM), actives largely listed as cytotoxic; further: on the % scale 0 is the no-effect control and ±100 the full control effect; nearly all actives have a fitted effect of over 60% in size
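KB-V1 MDR subline cells in DMEM (phenol-red free, 10% FBS) exposed to compounds in qHTS concentration series for 72 h at 37 degrees C. Viability read by CellTiter-Glo luminescence; concentration-effect curves fitted after normalization and correction.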
ELG1 repair inh = inhibitors of ELG1-dependent DNA repair in HEK293T cells | HEK293T ELG1-luciferase reporter, luminescence, 16 h; DNA damage induced by 5-fluorouridine | Potency, µM (top dose mostly 46.1 µM), inactives show at the top dose activity change, negative = inhibition, actives largely listed as inhibitors | actives 2.3% (n = 330,000) | AID 504467; further: on the % scale 0 is the no-effect control and ±100 the full control effect; nearly all actives have a fitted effect of over 55% in size
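DMSO vehicle served as the neutral condition. Each well held 2,000 cells given 5-fluorouridine plus compound; after 16 hr at 37 °C/5% CO2, ONE-Glo was added and luciferase measured 30 min later.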
MCF10A rerep = DNA re-replication induction in MCF 10a cells | MCF 10A DNA re-replication, Hoechst nuclear intensity, 48 h | Potency, µM (titrated, usually from 46.1 µM), for the others: at the highest dose activity, positive = re-replication, actives largely listed as activators | actives 2.9% (n = 350,000) | AID 624296; further: % of control where 0% means no effect; nearly all actives have a fitted effect of over 50% in size
* hit, by the source's call; i = inactive; ? = inconclusive; . = not tested or not shown; [ ] = remark or other dose. The call rests on the fitted dose curve; in most records, active means well fitted curve in the direction sought with a large enough effect; inconclusive means small, poorly fitted or top-dose-only effect, or another doubt; inactive means no such curve, though single readings can be large; an effect the other way counts as inactive or inconclusive. Potency means the concentration at half of the fitted maximal effect.

SMILES | KB-3-1 cytotox | SW480 rerep | KB-V1 MDR tox | ELG1 repair inh | MCF10A rerep
O=C(Nc1cc(S(=O)(=O)N2CCOCC2)ccc1N1CCOCC1)c1ccccc1[N+](=O)[O-] | i | 0.6% | i | 0.0% | -4.7%
Cc1ccc2[nH]c3c(c2c1)CCCC3NC(=O)CCl (stereo not drawn) | i | 8.2µM* | ? | 17.8µM* | 20.6µM*
COc1ccccc1OCCn1c(C)c(C=O)c2ccccc21 | i | -4.8% | i | 11.6µM* | -3.6%
CSc1cccc(N2C(=O)C3CCCN3C2=S)c1 (stereo not drawn) | ? | 0.7% | i | -11.4% | 0.4%
COc1ccc(C(=O)Nc2ccc(Cn3ccnc3)cc2)cc1OC | ? | 2.9% | ? | ? | ?
CCOc1ccc(N=c2scc(-c3ccc(OC)cc3)n2CCO)cc1 | ? | 1.8% | i | 10.3µM* | ?
COC(=O)c1ccccc1NC(=S)N(Cc1ccc2c(c1)OCO2)Cc1cc2ccc(C)cc2[nH]c1=O | i | 5.1% | i | 5.8µM* | 0.2%
O=C(Cn1cnc2scc(-c3ccc(F)cc3)c2c1=O)NCC(c1ccco1)N1CCCC1 (stereo not drawn) | i | 1.0% | i | 0.9% | 2.9%
O=C(NCc1ccccc1)[C@]1(C(F)(F)F)C[C@H](CCc2ccccc2)CCCO1 | i | -4.3% | i | . | 1.84µM*
O=c1c2ccccc2sn1-c1nccs1 | i | ? | i | 1.3% | 16.4µM*
CC1(CCC(=O)O)C(=O)CCC2C1CCC1(C)C2CCC1(C)O (stereo not drawn) | i | -1.4% | ? | . | -0.8%
Cn1c(C2CC(=O)N(Cc3ccccc3)C2)nc2ccccc21 (stereo not drawn) | i | -2.6% | i | -1.6% | -0.3%
CN1C(=O)/C(=C\c2ccccc2F)Sc2ccc(C(=O)NC3CCN(Cc4ccccc4)CC3)cc21 | ? | 20.6µM* | i | ? | ?
Cc1onc(-c2c(F)cccc2Cl)c1C(=O)Nc1sc2c(c1C(N)=O)CCC2 | ? | ? | ? | ? | 5.01µM*
COc1ccc(C2c3ccc(O)cc3Oc3ncn4nc(-c5ccccn5)nc4c32)cc1OC (stereo not drawn) | i | 1.9% | i | 20.6µM* | -0.4%
O=C(C[N+]12CCCc3cccc(c31)CCC2)c1ccc2ccc3cccc4ccc1c2c34 | ? | . | i | . | .
Cc1ccc(SC2=NS(=O)(=O)c3ccccc32)c(C)c1 | i | . | i | . | .
COc1cc(-c2nc3ccc(C)cn3c2Nc2ccc3c(c2)OCCO3)ccc1O | i | 7.6% | i | 8.0% | 20.6µM*
Cc1nnc(N2CCC(C(=O)NCc3cccc(Cl)c3)CC2)c2nn(-c3ccccc3)c(C)c12 | i | . | i | . | .
Cc1cccc(-c2cc3nc4c(c(NCc5ccco5)n3n2)CCCC4)c1 | i | ? | ? | ? | 16.4µM*
O=C(Nc1ccc2c(c1)OCCO2)C(CCc1ccccc1)N1CCC(Cc2ccccc2)CC1 (stereo not drawn) | i | . | 23.1µM* | . | .
O=C1Nc2cc(C(=O)NCCN3CCCCCC3)ccc2S/C1=C/c1ccccc1F | i | . | ? | . | .
CCOC(=O)CNC(=O)CSc1nnc(CCc2nc3ccccc3[nH]2)n1C | i | -4.9% | i | -7.1% | 0.9%
CC(=O)N(CCC(c1ccco1)C(C)C)Cc1ccc(Cl)cc1 (stereo not drawn) | i | -2.8% | ? | -16.3% | 4.11µM*
O=C1N/C(=N\N=C\c2ccc3ncccc3c2)SC1Cc1ccc(SC(F)F)cc1 (stereo not drawn) | i | ? | ? | ? | 16.4µM*
SMILES | KB-3-1 cytotox | SW480 rerep | KB-V1 MDR tox | ELG1 repair inh | MCF10A rerep
Cc1cc(C)cc(-n2c(C)c3c(C)nnc(C)c3c2C)c1 | ? | 23.1µM* | ? | -18.6% | 9.9%
CC[N+](C)(C)c1ccc(/C=C/c2ccc3ccccc3n2)cc1 | 2.91µM* | . | i | . | .
Cc1ccc(NS(=O)(=O)c2cc(C(=O)Nc3cccc(N(C)S(C)(=O)=O)c3)ccc2C)c(C)c1 | i | -7.9% | 16.4µM* | ? | 2.7%
[N-]=[N+]=NC(c1ccccc1)C(NC(=O)c1cc(C(F)(F)F)cc(C(F)(F)F)c1)c1ccccc1 (stereo not drawn) | ? | . | i | . | .
Cc1cc(S(=O)(=O)ON2C(=O)c3ccccc3C2=O)ccc1F | ? | 8.0% | i | -1.4% | ?
CCN1/C(=C/c2ccc3cc(C)ccc3[n+]2CC)Sc2cc(C)c(C)cc21 | 1.84µM* | ? | ? | ? | -2.3%[9.22 µM]
Cc1cccc(NC(=S)NC(=O)c2cccs2)n1 | i | 2.91µM* | ? | ? | 1.0%
COc1ncnc2c1ncn2CCCN(CCCc1ccccc1)CCCn1cnc2c(OC)ncnc21 | i | . | i | . | .
COc1ccc(-c2nnc(SCC(=O)Oc3cccc(C)c3C)o2)cc1 | i | . | i | . | .
Cc1ccc(F)c(S(=O)(=O)NC(=O)C2(C)CCN2C(=O)C/C=C/c2ccccc2)c1 (stereo not drawn) | i | . | i | . | .
CN(CC(=O)Nc1ccc(C#N)cc1)Cc1ccc(Cl)cc1 | i | -4.1% | ? | -11.1% | ?
CN(C)CC1CCC/C(=C\c2ccc(OC(=O)c3ccc(Cl)cc3)cc2)C1=O (stereo not drawn) | ? | ? | 20.6µM* | . | ?
COc1ccc(N2CCN(c3oc(-c4ccco4)nc3C#N)CC2)cc1 | ? | -8.7% | 14.6µM* | -17.7% | -5.6%
COc1ccc(NC(=O)CSc2nnc(-c3ccncc3)n2-c2ccccc2)cc1 | i | . | i | . | .
COc1ccccc1/C=C/c1ccnc2ccccc12 | i | . | i | . | .
O=C(Nc1ccn(CCCN2CCN(Cc3cccc4ccccc34)CC2)c(=O)n1)OCc1ccccc1 | ? | . | 18.4µM* | . | .
Cc1cccc(NC(=O)c2cc(=O)c3ccccc3o2)c1 | i | -2.9% | ? | ? | 10.5%
CCN(CC)CCCNC(=O)c1cc(-c2ccc(OC)c(OC)c2)on1 | i | . | i | . | .
Cc1cccc(OCC(=O)Nc2ccc(O)c(-c3nc4ccccc4o3)c2)c1 | i | . | i | . | .
Cc1ccc(S(=O)(=O)N(Cc2ccccc2)c2ccccc2C(=O)NCc2cccnc2)cc1 | ? | ? | 23.1µM* | -7.5% | -4.0%
CCCCOc1ccccc1C1CC(=O)Nc2cc(OC)c(OC)cc21 (stereo not drawn) | i | . | i | . | .
CCCCC(=O)N(Cc1nc2sc(C)c(C)c2c(=O)[nH]1)C1CCCC1 | i | -69.5% | ? | 20.6µM* | 11.5%
COc1ccc(CC(=O)Nc2nc3c(s2)CC(C(C)(C)C)CC3)cc1 (stereo not drawn) | i | . | i | . | .

Bioassay records (PubChem)
